# Measured values taken from the supplement of paper PMC7866885, “A novel bicyclic 2,4-diaminopyrimidine inhibitor of Streptococcus suis dihydrofolate reductase” (PeerJ, 2021).
# ± gives the standard deviation.
# Test system: Streptococcus suis P1/7
# Assay: percent growth relative to DMSO control; higher = less growth inhibition
# Conditions: 10 µM; incubation time 18 h
# Description: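 CLSI broth microdilution: 5x10^4 CFU of Streptococcus suis (strain P1/7 or HE06) incubated with 10 µM Pathogen Box compound in cation-adjusted Mueller Hinton broth, 37 °C, 5% CO2, 18 h. Growth read as OD600 and expressed as percent of the DMSO-treated control (100%); mean ± SD of three independent experiments.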
row,Structure (SMILES),percent growth
1,O=C(Nc1ccc(N2CCNCC2)cc1)c1ccn2ncc(-c3cccc(Cl)c3)c2n1,75.2 ± 22%
2,Cc1ncc(-c2ccnc(Nc3ccc(S(C)(=O)=O)cc3)n2)n1C(C)C,150 ± 100%
3,COc1ccc2nc(C)cc(OCC(=O)Nc3ccccc3OC)c2c1,67.6 ± 16%
4,CC(=O)NCC1CN(c2ccc(-c3ccc(CNCc4cn[nH]n4)cc3)c(F)c2)C(=O)O1 (stereo not given),0.637 ± 0.99%
5,CC(C(=O)Nc1ccc2oc(-c3ccncc3)nc2c1)c1ccccc1 (stereo not given),95.8 ± 45%
6,CCn1ncc2c(NC3CCOCC3)c(CNC(=O)c3ccnn3C)c(C)nc21,85.7 ± 26%
7,NCCCC(N)(C(=O)O)C(F)F (stereo not given),90.1 ± 16%
8,CC(C)(C)c1cc(C(=O)Nc2cccnc2)cc(C(=O)Nc2cccnc2)c1,143 ± 90%
9,O=C(Nc1nnc(-c2ccc(Cl)cc2)o1)c1cccc(C(F)(F)F)c1,2.91 ± 3.9%
10,CC(=O)NC[C@H]1CN(c2ccc(N3CCSCC3)c(F)c2)C(=O)O1,2.2 ± 3.8%
11,CC(C)(C)C1CCC(CC2=C(O)C(=O)c3ccccc3C2=O)CC1 (stereo not given),36.3 ± 11%
12,CC(c1cc(Cl)cc(Cl)c1)N(C)c1ncc2c(N)nc(N)nc2n1 (stereo not given),57.6 ± 42%
13,CN1CCCC1CCO[C@](C)(c1ccccc1)c1ccc(Cl)cc1 (stereo not given in full),78.1 ± 43%
14,Cc1ccc(C(=O)Nc2ccc(S(=O)(=O)O)c3cc(S(=O)(=O)O)cc(S(=O)(=O)O)c23)cc1NC(=O)c1cccc(NC(=O)Nc2cccc(C(=O)Nc3cc(C(=O)Nc4ccc(S(=O)(=O)O)c5cc(S(=O)(=O)O)cc(S(=O)(=O)O)c45)ccc3C)c2)c1,85.9 ± 15%
15,CCOC(=O)c1noc(N)c1-c1ccccc1,113 ± 32%
16,NCCC(O)C(=O)N[C@@H]1C[C@H](N)[C@@H](OC2O[C@H](CN)[C@@H](O)[C@H](O)[C@H]2O)[C@H](O)C1OC1O[C@H](CO)[C@@H](O)[C@H](N)[C@H]1O (stereo not given in full),87.5 ± 38%
17,CCCCc1ccc(C(=O)Nc2nccc3ccccc23)nc1,13.4 ± 21%
18,COC(=O)c1c(NC(=O)c2c(F)c(F)c(F)c(F)c2F)sc2c1CCCCC2,85.2 ± 3%
19,COC(=O)c1cccc2oc(-c3cccc(OC)c3NC(=O)c3cc(-c4ccccc4)on3)nc12,66 ± 18%
20,O=C1Nc2ccc(Br)cc2C12NCCc1c2[nH]c2ccccc12 (stereo not given),112 ± 38%

row,Structure (SMILES),percent growth
1,O=C(Nc1ccc(N2CCNCC2)nc1)c1oc(-c2ccccc2)nc1C(F)(F)F,63.6 ± 18%
2,COc1nc2ccc(Br)cc2cc1[C@@H](c1ccccc1)[C@@](O)(CCN(C)C)c1cccc2ccccc12,68.8 ± 37%
3,c1ccc(Oc2ccc(-c3cc(C4CCOCC4)[nH]n3)cc2)cc1,49.6 ± 19%
4,Cc1cc(OCC(=O)NCc2ccccc2)c2cc(Br)ccc2n1,176 ± 160%
5,Cc1nn2c(=O)c3c([nH]c2c1-c1ccc(Cl)cc1)CCCC3,12.7 ± 22%
6,Cc1cccc(Cn2ccc(NC(=O)c3ccc4c(c3)OCO4)n2)c1,102 ± 23%
7,CCCCN(CCCC)c1c(C#N)cc(S(=O)(=O)Nc2ccccc2)cc1C#N,69.8 ± 27%
8,Cc1ccc2[nH]c(C3CCCNC3)c(-c3ccncc3)c2c1 (stereo not given),89.8 ± 7.2%
9,CCCc1ccc(S(=O)(=O)Nc2ccc(CN3CCN(CC4CC4)CC3)cc2)cc1,94.1 ± 34%
10,COc1ccc(Cn2cnc3c(-c4ccco4)nc(Cl)nc32)cc1,102 ± 42%
11,FC(F)(F)c1ccc(N(c2cccnc2)C2CCN(c3ccc(C(F)(F)F)cn3)CC2)cc1,61.4 ± 12%
12,CC(Oc1cccc(Cl)c1)C(=O)Nc1ccc2oc(-c3ccncc3)nc2c1 (stereo not given),77.5 ± 2.9%
13,CC(C)(C)OC(=O)N1CCC(Cn2nc(-c3cnc4ccccc4c3)c3c(N)ncnc32)CC1,74.1 ± 6.8%
14,Cc1cc(NC(=O)c2ccc(S(=O)(=O)N(Cc3ccccc3)C(C)C)cc2)no1,71.6 ± 30%
15,Cc1cc(C)c2cc(C(=O)NC3CCCCCCC3)[nH]c2c1,90.1 ± 32%
16,COc1cc(C2=NCCN2)ccc1-c1cn(-c2cccc(C3=NCCN3)c2)nn1,73 ± 4.1%
17,Cc1cccc(NC(=O)c2cc(S(=O)(=O)N(C)c3ccc(F)cc3)ccc2Cl)n1,112 ± 33%
18,CCc1nc2ccccc2n1CC(O)COc1cc(C)ccc1Cl (stereo not given),103 ± 41%
19,CN1CCN(c2cc(-c3ccc(F)cc3)nc(-c3ccncc3)n2)CC1,89.1 ± 28%
20,CCc1c(C)nc(-n2nc(C)cc2NC(=O)c2ccccc2SC)[nH]c1=O,1.97 ± 3.8%
